# From PubChem BioAssay (EPA / NIEHS)
# Results filed as inconclusive are left out. Calls of active or inactive are those of the source. The calls were made as follows, unless noted: active = hit-call score of the fitted dose curve at least 0.9, where 1 is the maximum; inconclusive = response in the unintended direction; inactive = score below 0.9.
# Assays:
# [1] = ATG_XTT_Cytotoxicity: Cytotoxicity Assessment in the Attagene TRANS-FACTORIAL HepG2 Assay (AID 2283584);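 as to AC50: XTT signal for cell number as viability in transfected HepG2 cells; cells exposed to compound for 24 h before reading; active means loss of viability signal versus DMSO baseline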
# In short: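 HepG2 cells transiently transfected with GAL4-UAS multiple reporter units, dosed 24 h; cytotoxicity read by XTT as loss of signal versus DMSO baseline.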
# [2] = read-out: Transforming Growth Factor (TGFA), TGFA (gene 7039); assay: LTEA_HepaRG_TGFA: Life Technologies and Expression Analysis (LTEA) Assay for Transforming Growth Factor (TGFA) using HepaRG (AID 2283532; active = hit-call score of the fitted dose curve at least 0.9, where 1 is the maximum; inactive = score below 0.9); details: mRNA level, 48 h; actives raise or lower the signal
# In short: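 Differentiated HepaRG cells exposed 48 hours in serum-free induction medium, 0.5% DMSO vehicle, 8-point half-log series from 100 uM, in duplicate. TGFA mRNA by TaqMan qRT-PCR, normalised to ACTB, GAPDH, POLR2A; bidirectional fit versus DMSO.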
# [3] = read-out: Transforming Growth Factor (TGFB1), TGFB1 (gene 7040); assay: LTEA_HepaRG_TGFB1: Life Technologies and Expression Analysis (LTEA) Assay for Transforming Growth Factor (TGFB1) Transporter using HepaRG (AID 2283533; active = hit-call score of the fitted dose curve at least 0.9, where 1 is the maximum; inactive = score below 0.9); details: mRNA level, 48 h; actives raise or lower the signal
# In short: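 Differentiated HepaRG cells exposed 48 hr in serum-free induction medium to eight half-log concentrations up to 100 uM (0.5% DMSO), duplicate; TGFB1 mRNA by TaqMan qRT-PCR normalised to ACTB, GAPDH, POLR2A; bidirectional fit against DMSO.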
# TIMP1, TIMP1 (gene 7076) = assay: LTEA_HepaRG_TIMP1: Life Technologies and Expression Analysis (LTEA) Assay for TIMP1 using HepaRG (AID 2283534; active = hit-call score of the fitted dose curve at least 0.9, where 1 is the maximum; inactive = score below 0.9;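 also: TaqMan qRT-PCR signal normalized to ACTB GAPDH and POLR2A housekeeping genes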); details: mRNA level, 48 h; actives raise or lower the signal
# In short: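 Differentiated HepaRG cells exposed 48 h in serum-free induction medium, duplicates, eight half-log concentrations from 100 uM in 0.5% DMSO. TIMP1 mRNA by qRT-PCR normalized to ACTB, GAPDH, POLR2A; bidirectional fitting against DMSO.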
# [4] = read-out: Tumor necrosis factor receptor 1 (TNFRSF1A), TNFRSF1A (gene 7132); assay: LTEA_HepaRG_TNFRSF1A: Life Technologies and Expression Analysis (LTEA) Assay for Tumor necrosis factor receptor 1 (TNFRSF1A) using HepaRG (AID 2283535; active = hit-call score of the fitted dose curve at least 0.9, where 1 is the maximum; inactive = score below 0.9); details: mRNA level, 48 h; actives raise or lower the signal
# In short: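 Differentiated HepaRG cells in serum-free induction medium, exposed 48 h in duplicate to 8 half-log concentrations up to 100 uM in 0.5% DMSO. TNFRSF1A mRNA by Fluidigm TaqMan qRT-PCR, normalized to ACTB, GAPDH, POLR2A; bidirectional fit.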
# [5] = read-out: Thyroid Hormone Responsive (THRSP), THRSP (gene 7069); assay: LTEA_HepaRG_THRSP: Life Technologies and Expression Analysis (LTEA) Assay for Thyroid Hormone Responsive (THRSP) using HepaRG (AID 2283536; active = hit-call score of the fitted dose curve at least 0.9, where 1 is the maximum; inactive = score below 0.9); details: mRNA level, 48 h; actives raise or lower the signal
# In short: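 Differentiated HepaRG cells treated 48 h in serum-free induction medium with 8 half-log concentrations up to 100 uM (0.5% DMSO), duplicates. THRSP mRNA by TaqMan qRT-PCR normalised to ACTB, GAPDH, POLR2A; bidirectional fit versus DMSO.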
# [6] = read-out: Cellular tumor antigen p53 (Homo sapiens) (UniProt P04637); assay: LTEA_HepaRG_TP53: Life Technologies and Expression Analysis (LTEA) Assay for Tumor Protein P53 (TP53) using HepaRG (AID 2283537; active = hit-call score of the fitted dose curve at least 0.9, where 1 is the maximum; inactive = score below 0.9); details: mRNA level, 48 h; actives raise or lower the signal
# In short: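 Read-out is TP53 transcript level by microfluidic qRT-PCR, normalised to three housekeeping genes and fitted bidirectionally against DMSO. Human HepaRG cells received compounds for 48 h, highest concentration 100 uM.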
# [7] = read-out: UDP glucuronosyltransferase (UGT1A1), UGT1A1 (gene 54658); assay: LTEA_HepaRG_UGT1A1: Life Technologies and Expression Analysis (LTEA) Assay for UDP glucuronosyltransferase (UGT1A1) using HepaRG (AID 2283538; active = hit-call score of the fitted dose curve at least 0.9, where 1 is the maximum; inactive = score below 0.9); details: mRNA level, 48 h; actives raise or lower the signal
# In short: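 HepaRG cells, 0.5% DMSO vehicle, 48 h exposure in serum-free induction medium to 8-point half-log series topping at 100 uM, in duplicate. UGT1A1 mRNA by Fluidigm qRT-PCR, normalized to ACTB/GAPDH/POLR2A; bidirectional fit versus DMSO.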
# [8] = read-out: UDP glucuronosyltransferase (UGT1A6), UGT1A6 (gene 54578); assay: LTEA_HepaRG_UGT1A6: Life Technologies and Expression Analysis (LTEA) Assay for UDP glucuronosyltransferase (UGT1A6) using HepaRG (AID 2283539; active = hit-call score of the fitted dose curve at least 0.9, where 1 is the maximum; inactive = score below 0.9); details: mRNA level, 48 h; actives raise or lower the signal
# In short: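 Differentiated HepaRG cells, ~100,000/well, were exposed for 48 h in serum-free induction medium with 0.5% DMSO to 8-point half-log series topping at 100 uM, in duplicate. mRNA measured by Fluidigm TaqMan qRT-PCR, normalized to ACTB, GAPDH and POLR2A.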
# [9] = read-out: X-box binding protein 1 (XBP1), XBP1 (gene 7494); assay: LTEA_HepaRG_XBP1: Life Technologies and Expression Analysis (LTEA) Assay for X-box binding protein 1 (XBP1) using HepaRG (AID 2283540; active = hit-call score of the fitted dose curve at least 0.9, where 1 is the maximum; inactive = score below 0.9); details: mRNA level, 48 h; actives raise or lower the signal
# In short: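 Differentiated human HepaRG cells in serum-free induction medium exposed 48 h in duplicate to eight half-log concentrations up to 100 uM in 0.5% DMSO. XBP1 mRNA measured by Fluidigm TaqMan qRT-PCR, normalized to ACTB, GAPDH, POLR2A; bidirectional fitting against DMSO.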
# [10] = LTEA_HepaRG_LDH_cytotoxicity: Cytotoxicity Assessment in the Life Technologies and Expression Analysis (LTEA) Assay (AID 2283563)
# In short: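 Differentiated HepaRG cells in serum-free induction medium, exposed 48 h in duplicate to 8 half-log concentrations up to 100 uM in 0.5% DMSO. Cytotoxicity from LDH measured in spent medium, fit relative to DMSO.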
# [11] = TOX21_p53_BLA_p2_viability: Viability Assessment in the Tox21 HCT-116 p53 Agonism Beta-lactamase Assay, Phase 2 (AID 2283591);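 also: compound exposure lasted 16 h at 37 °C; actives lower the ATP signal meaning cytotoxicity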
# In short: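 HCT116 p53-bla cells, 4000/well, dosed after 5 h plating (217-fold dilution of DMSO stocks) and incubated 16 h at 37C. Viability taken as cellular ATP by CellTiter-Glo luminescence after 30 min RT; signal loss marks cytotoxicity.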
# [12] = target: Cellular tumor antigen p53 (Homo sapiens) (UniProt P04637); assay: TOX21_p53_BLA_p3_ratio: Tox21 HCT-116 p53 Agonism Beta-lactamase Assay, Ratio, Phase 3 (AID 2283596)
# In short: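 HCT116 p53-bla cells (4000/well) given compound in DMSO (217-fold dilution) after 5 h, incubated 16 h at 37C. CCF4-AM substrate 2 h at room temperature; 460/530 nm emission ratio, gain fitted against DMSO.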
# [13] = TOX21_p53_BLA_p4_viability: Viability Assessment in the Tox21 HCT-116 p53 Agonism Beta-lactamase Assay, Phase 4 (AID 2283597);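 also: hits lower the luminescence signal meaning cytotoxicity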
# In short: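 HCT-116 p53-bla cells, 4000/well, dosed after 5 h attachment and incubated 16 h at 37 °C, 5% CO2. Viability from CellTiter-Glo ATP luminescence after 30 min at room temperature, taken after the beta-lactamase read; loss of signal indicates cytotoxicity.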
# [14] = target: Cellular tumor antigen p53 (Homo sapiens) (UniProt P04637); assay: TOX21_p53_BLA_p5_ratio: Tox21 HCT-116 p53 Agonism Beta-lactamase Assay, Ratio, Phase 5 (AID 2283599)
# In short: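 HCT-116 p53-bla cells (4000/well) plated 5 h, dosed with compound (217-fold DMSO dilution) for 16 h at 37 C; CCF4-AM substrate 2 h at room temperature. Activity is the 460/530 nm emission ratio (405 nm excitation), fitted in gain-of-signal direction versus DMSO.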
# [15] = TOX21_p53_BLA_p5_viability: Viability Assessment in the Tox21 HCT-116 p53 Agonism Beta-lactamase Assay, Phase 5 (AID 2283600)
# In short: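 HCT-116 p53 beta-lactamase reporter cells, 4000/well, were exposed to compound (pin transfer, 217-fold dilution) for 16 hours at 37C. Cellular ATP was read by CellTiter-Glo luminescence after 30 min at room temperature.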
# [16] = target: Cellular tumor antigen p53 (Homo sapiens) (UniProt P04637); assay: TOX21_p53_BLA_p4_ratio: Tox21 HCT-116 p53 Agonism Beta-lactamase Assay, Ratio, Phase 4 (AID 2283601)
# In short: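 HCT-116 p53 beta-lactamase reporter cells (4000/well) preincubated 5 h, then compound (217-fold dilution of DMSO stock) for 16 h at 37C. CCF4-AM substrate added 2 h at room temperature; 460/530 nm emission ratio fitted upward versus DMSO.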
# [17] = Tanguay_ZF_120hpf_MORT_legacy: (Legacy) Oregon State University Tanguay Lab 120 Hour Post-fertilization zebrafish Assay for Mortality (AID 2283633)
# In short: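 Dechorionated Tropical 5D wild-type zebrafish embryos, one per well from 6 hpf, static exposure in 0.64% DMSO at 28C until 120 hpf. Mortality scored as binary by brightfield microscopy at 24 and 120 hpf.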
# [18] = target: Cellular tumor antigen p53 (Homo sapiens) (UniProt P04637); assay: TOX21_p53_BLA_p2_ratio: Tox21 HCT-116 p53 Agonism Beta-lactamase Assay, Ratio, Phase 2 (AID 2283592)
# In short: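 HCT-116 cells with p53-responsive beta-lactamase reporter, 4000 cells/well, preincubated 5 h, then compound in DMSO (217-fold dilution) for 16 h at 37C. CCF4-AM substrate 2 h at room temperature; 460/530 nm emission ratio fitted upward versus DMSO.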
# [19] = TOX21_p53_BLA_p3_viability: Viability Assessment in the Tox21 HCT-116 p53 Agonism Beta-lactamase Assay, Phase 3 (AID 2283593);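 also: cells exposed to compound for 16 h before reading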
# In short: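 HCT116 cells, 4000/well, dosed 5 h after plating by pin transfer (217-fold dilution from DMSO stock) and incubated 16 h at 37C, 5% CO2. Viability read as ATP luminescence with CellTiter-Glo after 30 min at room temperature.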
# Sequence of Cellular tumor antigen p53 (Homo sapiens) (P04637 whole entry, looked up): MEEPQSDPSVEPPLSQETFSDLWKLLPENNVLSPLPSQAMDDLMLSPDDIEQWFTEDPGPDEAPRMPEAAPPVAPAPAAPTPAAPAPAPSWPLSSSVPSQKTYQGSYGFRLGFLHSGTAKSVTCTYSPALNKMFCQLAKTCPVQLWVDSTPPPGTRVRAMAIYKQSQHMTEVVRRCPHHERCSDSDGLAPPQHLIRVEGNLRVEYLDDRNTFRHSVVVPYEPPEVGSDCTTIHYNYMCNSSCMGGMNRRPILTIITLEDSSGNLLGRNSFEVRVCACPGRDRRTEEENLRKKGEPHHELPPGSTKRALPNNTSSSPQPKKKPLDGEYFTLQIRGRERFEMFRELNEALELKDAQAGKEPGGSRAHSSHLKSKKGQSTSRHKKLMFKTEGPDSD
smiles,measurement,setting,value
CC(C)=CCCC(C)CC(=O)O (stereo unspecified),outcome,[1],inactive
CC1=C(Br)C(=O)C(Br)=C/C1=C(/c1ccccc1S(=O)(=O)O)c1cc(Br)c(O)c(Br)c1C,outcome,[1],inactive
Clc1cc(Cl)c(-c2c(Cl)c(Cl)cc(Cl)c2Cl)cc1Cl,outcome,[1],inactive
CCCCCCOCCOCCO,outcome,[1],inactive
ClC(c1ccccc1)(c1ccccc1)c1ccccc1,outcome,[1],inactive
BrCc1cccc(Oc2ccccc2)c1,outcome,[1],inactive
CC=Cc1ccc(OCC)c(O)c1,outcome,[1],inactive
CCCCCCC(C)(C)S,outcome,[1],inactive
CCOC(=O)CC(C)O (stereo unspecified),outcome,[1],inactive
CCCCOCC,outcome,[1],inactive
CC=Cc1ccc(OC)c(OC)c1,outcome,[1],inactive
COC(=O)c1ccc([N+](=O)[O-])cc1,outcome,[1],inactive
CCCCCCC(O)CCCCCCCCCCC(=O)O (stereo unspecified),outcome,[1],inactive
CCC1CCCCC1,outcome,[1],inactive
C=Cc1ccncc1,outcome,[1],inactive
CCN(CCC#N)c1ccc(N=Nc2ccc([N+](=O)[O-])cc2)cc1,outcome,[1],inactive
CCCCCCCC/C=C\CCCCCCCC(=O)OCC,outcome,[1],inactive
O=C(c1ccccc1)C(O)c1ccccc1 (stereo unspecified),outcome,[1],inactive
COc1ccc(CCO)cc1,outcome,[1],inactive
CCCC(O)C(O)CO (stereo unspecified),outcome,[1],inactive
CCCCCCCCCCCC(=O)OCC(O)CO (stereo unspecified),outcome,[1],inactive
COc1cccc(OC)c1O,outcome,[1],inactive
OC[C@H]1O[C@@H]2O[C@H]3[C@H](O)[C@@H](O)[C@@H](O[C@H]4[C@H](O)[C@@H](O)[C@@H](O[C@H]5[C@H](O)[C@@H](O)[C@@H](O[C@H]6[C@H](O)[C@@H](O)[C@@H](O[C@H]7[C@H](O)[C@@H](O)[C@@H](O[C@H]8[C@H](O)[C@@H](O)[C@@H](O[C@H]9[C@H](O)[C@@H](O)[C@@H](O[C@H]1[C@H](O)[C@H]2O)O[C@@H]9CO)O[C@@H]8CO)O[C@@H]7CO)O[C@@H]6CO)O[C@@H]5CO)O[C@@H]4CO)O[C@@H]3CO,outcome,[1],inactive
CS(=O)(=O)OCCCCOS(C)(=O)=O,outcome,[2],inactive
same,outcome,[3],inactive
same,outcome,"TIMP1, TIMP1 (gene 7076)",inactive
same,outcome,[4],inactive
same,outcome,[5],inactive
same,outcome,[6],inactive
same,outcome,[7],inactive
same,outcome,[8],inactive
same,outcome,[9],inactive
same,outcome,[10],inactive
same,outcome,[1],inactive
same,outcome,[11],inactive
same,outcome,[12],inactive
same,outcome,[13],inactive
same,outcome,[14],inactive
same,outcome,[15],inactive
same,outcome,[16],inactive
same,outcome,[17],inactive
CC(C)(C)C1=CC(=O)C(C(C)(C)C)=CC1=O,outcome,[1],inactive
O=C1OC(=O)c2c(Br)c(Br)c(Br)c(Br)c21,outcome,[1],inactive
CCCCCCC(=O)c1ccccc1,outcome,[1],inactive
O=C(Nc1ccc([N+](=O)[O-])cc1)Nc1ccc([N+](=O)[O-])cc1 (tested in a mixture with another compound),outcome,[1],inactive
Nc1ccc2cc(S(=O)(=O)O)cc(O)c2c1N=Nc1ccccc1C(F)(F)F,outcome,[1],inactive
CCCCCCC(C)Nc1ccc(Nc2ccccc2)cc1 (stereo unspecified),outcome,[1],inactive
CN(C)c1ccncc1,outcome,[1],inactive
CCCCCCCCCC(=O)OC,outcome,[1],inactive
Nc1c(S(=O)(=O)O)cc(Br)c2c1C(=O)c1ccccc1C2=O,outcome,[1],inactive
NCc1ccco1,outcome,[1],inactive
CCOC(=O)CN,outcome,[1],inactive
COCCOC(=O)c1ccccc1C(=O)OCCOC,outcome,[1],inactive
same,outcome,[11],inactive
same,outcome,[18],inactive
same,outcome,[12],inactive
same,outcome,[13],inactive
same,outcome,[14],inactive
same,outcome,[15],inactive
same,outcome,[16],inactive
CCCCCCCCC=CCCCCCCCC1=NCCN1CCO,AC50,[1],16.1 µM (active)
same,AC50,[11],46.1 µM (active)
same,outcome,[18],inactive
same,AC50,[12],87.1 µM (active)
same,AC50,[13],86.4 µM (active)
same,outcome,[14],inactive
same,outcome,[15],inactive
same,AC50,[16],87.8 µM (active)
Cc1ncc[nH]1,outcome,[1],inactive
same,outcome,[11],inactive
same,outcome,[18],inactive
same,outcome,[19],inactive
same,outcome,[12],inactive
same,outcome,[13],inactive
same,outcome,[14],inactive
same,outcome,[16],inactive
